Compound activity deposited in PubChem BioAssay by several laboratories.
Shown is part of a subset that was picked to be rich in hits.
ROMK mod: ROMK potassium channel modulators, primary screen, cell-based, thallium flux, MLSMR library. ATP-sensitive inward rectifier potassium channel 1 (Homo sapiens), P48048. hit rate 2% among 130,000. B-score at 10 µM. Tet-inducible ROMK, thallium flux fluorescence; actives lie on both sides;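 active = signal ratio slope over the read window, or its plate-corrected B-score, at least 3 SD from the plate mean, either direction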;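 also: B-score of the F/F0 ratio slope over 7 to 12 s after thallium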
Target sequence (P48048 whole entry, looked up): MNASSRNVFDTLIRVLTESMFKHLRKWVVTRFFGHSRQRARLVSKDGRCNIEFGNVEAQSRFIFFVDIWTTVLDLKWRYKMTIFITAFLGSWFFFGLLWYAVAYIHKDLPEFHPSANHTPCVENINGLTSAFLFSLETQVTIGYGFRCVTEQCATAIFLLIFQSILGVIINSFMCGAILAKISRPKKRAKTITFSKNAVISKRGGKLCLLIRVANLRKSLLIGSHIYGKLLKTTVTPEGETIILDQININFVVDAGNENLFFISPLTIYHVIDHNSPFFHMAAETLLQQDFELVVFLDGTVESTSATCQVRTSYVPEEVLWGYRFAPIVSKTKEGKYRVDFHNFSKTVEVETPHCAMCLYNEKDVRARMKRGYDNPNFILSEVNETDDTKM
INS promoter inh: inhibitors of insulin promoter-driven GFP, primary screen, imaging, TRM-6 cells (human fetal islet line), eGFP reporter, cell count | inhibition, % at 2 µM | hit rate 0.9% among 130,000 | reporter expression induced with tamoxifen;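 active = inhibition above the mean plus 3 SD, with well images judged a real hit on visual review, cut at about 60% in these data, passing the limit was not always enough; inconclusive = inhibition over the cutoff but images rejected on review; inactive = inhibition not above the cutoff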
HSV replic up: enhancers of HSV replication in host cells, fold increase, host cell viability; HSV replication augmentation in cells; maximum fold increase; hit rate 0.005% among 220,000; in the data active = maximum fold increase above about 1.5; inconclusive = no clear call, values can overlap the other calls; tested in PC3 cells
TbHK1 inh: Trypanosoma brucei hexokinase 1 inhibitors, primary screen, biochemical, G6PDH-coupled NADH absorbance, MLSCN library | hexokinase 1 [Trypanosoma brucei] | recombinant TbHK1, G6PDH-coupled NADH A340 | inhibition, % at 10 µM | hit rate 0.11% among 220,000 | AID 1430, 2008;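 active = inhibition of 50% or more in the single-dose primary screen; inactive = inhibition below 50%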
Insulin prom up: insulin promoter activators in MIN6 cells, imaging, high-content screening, mouse beta cells; MIN6 insulin promoter-GFP reporter; hits give high values; z-score at 5 µM; hit rate 0.3% among 190,000;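 active = z-score above 3 at 5 µM with at least 500 cells counted in the well; inconclusive = wells under 500 cells, flagged as cytotoxic or low count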
* hit, by the source's call; i = inactive; ? = inconclusive; · = no result given.

SMILES	ROMK mod	INS promoter inh	HSV replic up	TbHK1 inh	Insulin prom up
COC(=O)C1(Cc2ccc(O)cc2)OC(=O)C(O)=C1c1ccc(O)cc1 (stereo not given)	·	·	i	-39	0.29
CC(C)(CN1CCN(Cc2ccccc2)CC1)NS(=O)(=O)c1ccccc1	·	·	i	10	0.07
CC1(C)CC(=O)C(CC(=O)NC2CCCc3ccccc32)C(=O)C1 (stereo not given)	0.74	-21	i	-1	0.13
Cc1oc(-c2ccccc2F)nc1CN1CCC(C(=O)NC2CCCc3ccccc32)CC1 (stereo not given)	·	86*	i	-1	-0.76
Cc1cc(C(=O)NCc2ccccc2)c(=O)[nH]c1C	0.13	73*	i	-22	0.25
O=C(CN1C(=O)CSc2cc(S(=O)(=O)N3CCCCCC3)ccc21)NCCc1ccccc1	-5.5*	-61	i	10	0.11
CCCc1ccc(Oc2c(-c3ccc(O)c(C)c3O)n[nH]c2C)cc1	·	·	i	0	-0.22
COc1cc(S(=O)(=O)n2nnc3ccccc32)c(OC)cc1Cl	-2.3*	52	i	-2	·
CCOC(=O)Cn1nc(C)n(-c2ccc(F)cc2)c1=O	0.043	·	i	4	0.38
CCCc1n[nH]c2c1C(=O)C(C(=O)OC)C(C)(C)C2 (stereo not given)	-0.14	30	i	0	3.6*
CC(=O)c1cccc(NC(=O)C2C3C=CC(C3=C(c3ccccc3)c3ccccc3)C2C(=O)O)c1 (stereo not given)	1.5	·	i	-6	0.86
COc1ccc(-n2c(-c3ccc(Cl)cc3)c[n+]3c2CCc2ccccc2-3)cc1	-2.6	57	i	-1	?
COc1ccc(NS(=O)(=O)c2cc(NC(=O)c3ccco3)ccc2N2CCCC2)cc1	·	·	i	-7	-1.4
Cc1cc(C(=O)CN2C(=O)NC(c3ccccc3)(c3ccccc3)C2=O)c(C)n1Cc1ccco1	·	·	i	-4	·
COc1ccc(N(C(=O)Cc2cccs2)C(C(=O)NC2CCCCC2)c2cccn2C)cc1OC (stereo not given)	-3.9*	-88	i	-8	·
CCOc1ccc(-c2nnn(CC#N)n2)cc1OC	·	47	i	5	·
Cc1nccn1CCC(=O)Nc1ccc(Cl)cc1	-0.054	-27	i	1	1
CCN(C(=O)COC(=O)c1ccc(S(=O)(=O)N2CCCc3ccccc32)cc1)C1CCS(=O)(=O)C1 (stereo not given)	1.1	50	i	6	·
Cc1noc(NS(=O)(=O)c2ccc(NC(=O)Nc3ccc(Cl)c(Cl)c3)cc2)c1C	2.3	75*	i	0	1
O=C1NC2=C(CCc3ccccc32)C(c2ccccc2)N1 (stereo not given)	0.29	61*	i	4	-0.43
CC(C)(C)C(=O)Cn1c(=N)n(Cc2ccccc2Cl)c2ccccc21	-2.3	-3	i	6	-1.3
Cc1ccc(OCC(=O)N/N=C/c2cccn2C)cc1	·	71*	i	-17	·
Cc1cccc(C)c1NC(=O)COC(=O)COc1ccc2c(C)cc(=O)oc2c1	-0.11	60*	i	-8	0.2
COC(=O)[C@@H](NC(=O)Nc1cccc(OC)c1)C(C)C	·	57	i	1	3*
CCC(CC)N=C1NS(=O)(=O)c2cc([N+](=O)[O-])ccc21	0.016	6	i	-3	0.44
SMILES	ROMK mod	INS promoter inh	HSV replic up	TbHK1 inh	Insulin prom up
Cc1c(C)n(CC(O)CN2CCCCCC2)c2ccccc12 (stereo not given)	-2.1*	·	i	8	-1.1
O=C(Nc1ccc(F)cc1)N1CCN(C/C=C/c2ccccc2)CC1	·	33	i	12	-0.45
CCc1nc(NCCN2CCOCC2)c2oc3ccccc3c2n1	0.052	85*	i	3	0.29
Cc1ccc(CO/N=C/C2=C(Cl)c3ccccc3CC2)cc1	-0.61	79*	i	-18	-0.05
CCOC(=O)c1sc2nc3c(cc2c1N)COC(C)(CC)C3 (stereo not given)	·	3	i	1	0.12
CCNc1nc(Oc2ccc(=O)[nH]n2)nc(N2CCOCC2)n1	1.6	75*	i	4	·
O=c1ccnc(Nc2ccc3c(c2)OCCO3)[nH]1	-0.18	·	i	-18	3.7*
CC(=O)c1c(C)[nH]c(C(=O)Nc2ccc(C)c(C)c2)c1C	0.22	·	i	-12	-0.65
CCOC(=O)C1=C(c2ccccc2)NC(SC)=C(C#N)C1c1cccnc1 (stereo not given)	-0.12	-60	i	-8	-1.2
